Targets with a hit are over-represented here; the source holds about 8,800 in all. About 0.5% of all pairs of compound and target were hits.
What was measured:
Assay in all cases: log2 fold change, soluble protein after heating vs DMSO (PISA); higher = thermal stabilisation; K562 lysate, 10 uM; active = over 0.2 and 3.5 SD of the protein, either way, in both replicates (recomputed)
alvocidib = compound: CN1CC[C@H](c2c(O)cc(O)c3c(=O)cc(-c4ccccc4Cl)oc23)[C@H](O)C1 [alvocidib]
How it was run: (§1)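 K562 pellets were dounce-homogenised in PBS pH 7.4 with 1 mM MgCl2, and the crude extract at 1 mg/mL protein was treated with 10 μM compound for 30 min. Aliquots were heated for 3 min across 48°C-58°C, pooled, and brought to 0.5% NP-40 at 4°C; soluble protein was the supernatant after 21,000xg for 90 min. Soluble protein was quantified by TMTpro 16plex LC-MS/MS with channel sums equalised, and reported as log2 fold change in thermal stability against DMSO controls, with values from duplicates.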

Tubastatin A = compound: CN1CCc2c(c3ccccc3n2Cc2ccc(C(=O)NO)cc2)C1 [Tubastatin A]
How it was run: as §1

[1] = compound: CNC(=O)C1=CC=CC=C1NC2=NC(=NC=C2Cl)NC3=C(C=C(C=C3)N4CCOCC4)OC
How it was run: as §1

defactinib = compound: CNC(=O)c1ccc(Nc2ncc(C(F)(F)F)c(NCc3nccnc3N(C)S(C)(=O)=O)n2)cc1 [defactinib]
How it was run: as §1

[2] = compound: CNc1nc(-c2ccc3c(N)n[nH]c3c2)cc(N2C[C@@H](C(=O)NC3CCCCC3)CC[C@H]2C)n1
How it was run: as §1

encorafenib = compound: COC(=O)N[C@@H](C)CNc1nccc(-c2cn(C(C)C)nc2-c2cc(Cl)cc(NS(C)(=O)=O)c2F)n1 [encorafenib]
How it was run: as §1

[3] = compound: COC(=O)[C@H](CCSC)NC(=O)C1=C(C=C(C=C1)NC[C@H](CS)N)C2=CC=CC=C2
How it was run: as §1

alisertib = compound: COc1cc(Nc2ncc3c(n2)-c2ccc(Cl)cc2C(c2c(F)cccc2OC)=NC3)ccc1C(=O)O [alisertib]
How it was run: as §1

[4] = compound: COc1cc2nc(-c3cc(F)ccc3O)nc(N[C@@H]3CNC[C@H]3C(C)(C)O)c2cc1OC
How it was run: as §1

gefitinib = compound: COc1cc2ncnc(Nc3ccc(F)c(Cl)c3)c2cc1OCCCN1CCOCC1 [gefitinib]
How it was run: as §1

lapatinib = compound: CS(=O)(=O)CCNCc1ccc(-c2ccc3ncnc(Nc4ccc(OCc5cccc(F)c5)c(Cl)c4)c3c2)o1 [lapatinib]
How it was run: as §1

pictilisib = compound: CS(=O)(=O)N1CCN(Cc2cc3nc(-c4cccc5[nH]ncc45)nc(N4CCOCC4)c3s2)CC1 [pictilisib]
How it was run: as §1

crizotinib = compound: C[C@@H](Oc1cc(-c2cnn(C3CCNCC3)c2)cnc1N)c1c(Cl)ccc(F)c1Cl [crizotinib]
How it was run: as §1

[5] = compound: C[C@H](C1=CC=C(C=C1)C(=O)NC2=C3C=CNC3=NC=C2)N
How it was run: as §1

duvelisib = compound: C[C@H](Nc1ncnc2nc[nH]c12)c1cc2cccc(Cl)c2c(=O)n1-c1ccccc1 [duvelisib]
How it was run: as §1

gandotinib = compound: Cc1cc(Nc2cc(CN3CCOCC3)c3nc(C)c(Cc4ccc(Cl)cc4F)n3n2)n[nH]1 [gandotinib]
How it was run: as §1

tozasertib = compound: Cc1cc(Nc2cc(N3CCN(C)CC3)nc(Sc3ccc(NC(=O)C4CC4)cc3)n2)n[nH]1 [tozasertib]
How it was run: as §1

doramapimod = compound: Cc1ccc(-n2nc(C(C)(C)C)cc2NC(=O)Nc2ccc(OCCN3CCOCC3)c3ccccc23)cc1 [doramapimod]
How it was run: as §1

bafetinib = compound: Cc1ccc(NC(=O)c2ccc(CN3CC[C@H](N(C)C)C3)c(C(F)(F)F)c2)cc1Nc1nccc(-c2cncnc2)n1 [bafetinib]
How it was run: as §1

[6] = compound: Cc1cccc(CC(=O)N2CCc3c2ccc(-c2cn(C)c4ncnc(N)c24)c3F)n1
How it was run: as §1

Measured: log2 fold change

OTUD7B (UniProt Q6GQQ9)
Chain of UniProt Q6GQQ9 (Q6GQQ9 whole entry, looked up): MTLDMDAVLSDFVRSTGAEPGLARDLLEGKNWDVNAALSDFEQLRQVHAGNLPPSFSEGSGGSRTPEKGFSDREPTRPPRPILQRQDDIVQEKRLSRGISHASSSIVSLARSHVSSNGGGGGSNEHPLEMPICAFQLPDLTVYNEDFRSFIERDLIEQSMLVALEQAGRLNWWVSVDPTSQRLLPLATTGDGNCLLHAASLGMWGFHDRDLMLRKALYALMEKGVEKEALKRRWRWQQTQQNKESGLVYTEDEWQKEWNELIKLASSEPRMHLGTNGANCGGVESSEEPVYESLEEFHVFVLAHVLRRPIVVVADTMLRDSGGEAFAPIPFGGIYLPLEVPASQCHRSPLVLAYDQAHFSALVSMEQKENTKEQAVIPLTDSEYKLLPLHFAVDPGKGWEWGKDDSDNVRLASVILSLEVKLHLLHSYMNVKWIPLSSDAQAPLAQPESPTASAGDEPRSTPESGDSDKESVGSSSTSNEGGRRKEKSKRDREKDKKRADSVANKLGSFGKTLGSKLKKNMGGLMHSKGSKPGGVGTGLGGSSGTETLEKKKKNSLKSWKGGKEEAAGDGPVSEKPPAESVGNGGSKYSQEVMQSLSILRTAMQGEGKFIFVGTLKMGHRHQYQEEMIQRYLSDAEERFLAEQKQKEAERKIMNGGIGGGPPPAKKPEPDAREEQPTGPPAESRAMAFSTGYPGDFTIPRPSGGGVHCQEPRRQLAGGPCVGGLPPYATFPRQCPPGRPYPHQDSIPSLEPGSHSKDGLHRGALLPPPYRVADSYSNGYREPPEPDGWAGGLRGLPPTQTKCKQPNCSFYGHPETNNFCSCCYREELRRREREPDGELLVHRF
inactive: alvocidib -0.052 | Tubastatin A -0.099 | [1] 0.005 | defactinib 0.022 | [2] -0.011 | encorafenib 0.042 | [3] 0.049 | alisertib -0.006 | [4] -0.031 | gefitinib 0.062 | lapatinib 0.033 | pictilisib 0.025 | crizotinib -0.099 | [5] 0.006 | duvelisib -0.041 | gandotinib 0.032 | tozasertib -0.01 | doramapimod -0.012 | bafetinib -0.003 | [6] 0.003

NUP98 (UniProt P52948)
Chain of UniProt P52948 (P52948 whole entry, looked up): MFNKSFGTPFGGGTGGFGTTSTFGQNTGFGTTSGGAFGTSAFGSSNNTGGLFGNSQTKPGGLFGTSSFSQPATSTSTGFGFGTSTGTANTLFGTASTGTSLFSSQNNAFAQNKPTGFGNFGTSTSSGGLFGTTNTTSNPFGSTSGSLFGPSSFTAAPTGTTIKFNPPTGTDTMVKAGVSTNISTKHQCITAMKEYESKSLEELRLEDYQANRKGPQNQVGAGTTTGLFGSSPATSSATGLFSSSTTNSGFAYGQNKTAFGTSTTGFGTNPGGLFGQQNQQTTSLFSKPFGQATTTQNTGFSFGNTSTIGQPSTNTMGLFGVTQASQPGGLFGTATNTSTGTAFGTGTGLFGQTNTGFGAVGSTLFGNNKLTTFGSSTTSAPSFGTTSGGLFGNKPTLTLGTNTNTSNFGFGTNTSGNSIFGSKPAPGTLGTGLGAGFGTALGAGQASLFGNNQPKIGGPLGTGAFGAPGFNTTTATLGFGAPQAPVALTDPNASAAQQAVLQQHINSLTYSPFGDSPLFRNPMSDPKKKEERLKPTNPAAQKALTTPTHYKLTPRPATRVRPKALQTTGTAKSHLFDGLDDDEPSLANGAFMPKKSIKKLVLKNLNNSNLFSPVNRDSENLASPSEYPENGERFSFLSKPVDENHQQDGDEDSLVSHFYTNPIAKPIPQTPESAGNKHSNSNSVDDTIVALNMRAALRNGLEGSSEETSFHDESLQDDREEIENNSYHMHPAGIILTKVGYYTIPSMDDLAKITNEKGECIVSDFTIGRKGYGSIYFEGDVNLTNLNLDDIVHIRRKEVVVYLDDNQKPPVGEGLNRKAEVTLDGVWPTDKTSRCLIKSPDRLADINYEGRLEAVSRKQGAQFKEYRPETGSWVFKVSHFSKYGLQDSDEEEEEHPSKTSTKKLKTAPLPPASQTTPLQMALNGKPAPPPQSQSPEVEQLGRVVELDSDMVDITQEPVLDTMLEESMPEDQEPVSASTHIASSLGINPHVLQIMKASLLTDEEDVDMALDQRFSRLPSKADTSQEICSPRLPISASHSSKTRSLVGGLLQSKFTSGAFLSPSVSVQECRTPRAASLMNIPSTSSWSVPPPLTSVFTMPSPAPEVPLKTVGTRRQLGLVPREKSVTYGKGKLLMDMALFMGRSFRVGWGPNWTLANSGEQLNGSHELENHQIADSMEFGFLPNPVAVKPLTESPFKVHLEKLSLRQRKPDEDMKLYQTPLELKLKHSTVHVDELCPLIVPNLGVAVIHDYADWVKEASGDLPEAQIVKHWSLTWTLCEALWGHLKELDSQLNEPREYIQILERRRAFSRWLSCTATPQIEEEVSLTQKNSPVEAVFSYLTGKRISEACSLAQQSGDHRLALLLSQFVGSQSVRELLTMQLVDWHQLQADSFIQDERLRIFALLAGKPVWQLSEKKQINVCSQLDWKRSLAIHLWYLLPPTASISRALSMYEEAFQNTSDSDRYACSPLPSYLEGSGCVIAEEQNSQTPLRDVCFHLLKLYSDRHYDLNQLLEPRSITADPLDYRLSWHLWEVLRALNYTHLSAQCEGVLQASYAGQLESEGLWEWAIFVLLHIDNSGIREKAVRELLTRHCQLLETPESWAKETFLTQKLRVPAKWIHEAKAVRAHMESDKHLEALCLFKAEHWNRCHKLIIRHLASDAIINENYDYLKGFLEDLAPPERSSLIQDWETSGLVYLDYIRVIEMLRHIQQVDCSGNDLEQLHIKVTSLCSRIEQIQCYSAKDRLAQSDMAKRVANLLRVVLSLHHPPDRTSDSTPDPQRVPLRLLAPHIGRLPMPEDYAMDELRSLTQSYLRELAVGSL
inactive: alvocidib -0.019 | Tubastatin A -0.117 | [1] 0.029 | defactinib 0.031 | [2] 0.047 | encorafenib 0.064 | [3] -0.04 | alisertib 0.01 | [4] 0.017 | gefitinib 0.011 | lapatinib 0.007 | pictilisib -0.041 | crizotinib 0.017 | [5] -0.014 | duvelisib -0.04 | gandotinib 0.01 | tozasertib -0.033 | doramapimod -0.024 | bafetinib -0.024 | [6] 0.043

NBN (UniProt O60934)
Chain of UniProt O60934 (O60934 whole entry, looked up): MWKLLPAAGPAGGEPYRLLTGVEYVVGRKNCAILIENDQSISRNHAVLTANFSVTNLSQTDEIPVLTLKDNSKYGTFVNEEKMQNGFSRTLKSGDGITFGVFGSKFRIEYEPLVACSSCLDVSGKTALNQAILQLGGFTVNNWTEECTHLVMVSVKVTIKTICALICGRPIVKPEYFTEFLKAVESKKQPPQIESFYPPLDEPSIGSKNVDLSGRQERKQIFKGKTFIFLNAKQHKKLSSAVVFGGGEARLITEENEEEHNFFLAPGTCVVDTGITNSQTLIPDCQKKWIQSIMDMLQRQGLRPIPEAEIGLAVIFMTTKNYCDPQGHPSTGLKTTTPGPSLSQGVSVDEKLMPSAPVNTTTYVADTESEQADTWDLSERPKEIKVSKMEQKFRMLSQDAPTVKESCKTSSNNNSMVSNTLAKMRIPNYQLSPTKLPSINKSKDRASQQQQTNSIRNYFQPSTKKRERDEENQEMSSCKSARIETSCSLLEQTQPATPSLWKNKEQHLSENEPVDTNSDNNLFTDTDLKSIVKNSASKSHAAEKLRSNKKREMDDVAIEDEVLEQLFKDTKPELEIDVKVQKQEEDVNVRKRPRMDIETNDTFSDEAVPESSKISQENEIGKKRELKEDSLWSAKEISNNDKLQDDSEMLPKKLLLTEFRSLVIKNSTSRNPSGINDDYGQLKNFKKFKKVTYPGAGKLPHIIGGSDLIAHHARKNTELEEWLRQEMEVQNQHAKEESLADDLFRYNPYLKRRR
inactive: alvocidib 0.008 | Tubastatin A -0.041 | [1] -0.006 | defactinib -0.029 | [2] 0.014 | encorafenib 0.022 | [3] 0.048 | alisertib -0.009 | [4] 0.018 | gefitinib -0.061 | lapatinib 0.008 | pictilisib -0.006 | crizotinib -0.028 | [5] 0.033 | duvelisib -0.006 | gandotinib -0.05 | tozasertib 0.032 | doramapimod 0.001 | bafetinib -0.016 | [6] -0.026

NSUN2 (UniProt Q08J23)
Chain of UniProt Q08J23 (Q08J23 whole entry, looked up): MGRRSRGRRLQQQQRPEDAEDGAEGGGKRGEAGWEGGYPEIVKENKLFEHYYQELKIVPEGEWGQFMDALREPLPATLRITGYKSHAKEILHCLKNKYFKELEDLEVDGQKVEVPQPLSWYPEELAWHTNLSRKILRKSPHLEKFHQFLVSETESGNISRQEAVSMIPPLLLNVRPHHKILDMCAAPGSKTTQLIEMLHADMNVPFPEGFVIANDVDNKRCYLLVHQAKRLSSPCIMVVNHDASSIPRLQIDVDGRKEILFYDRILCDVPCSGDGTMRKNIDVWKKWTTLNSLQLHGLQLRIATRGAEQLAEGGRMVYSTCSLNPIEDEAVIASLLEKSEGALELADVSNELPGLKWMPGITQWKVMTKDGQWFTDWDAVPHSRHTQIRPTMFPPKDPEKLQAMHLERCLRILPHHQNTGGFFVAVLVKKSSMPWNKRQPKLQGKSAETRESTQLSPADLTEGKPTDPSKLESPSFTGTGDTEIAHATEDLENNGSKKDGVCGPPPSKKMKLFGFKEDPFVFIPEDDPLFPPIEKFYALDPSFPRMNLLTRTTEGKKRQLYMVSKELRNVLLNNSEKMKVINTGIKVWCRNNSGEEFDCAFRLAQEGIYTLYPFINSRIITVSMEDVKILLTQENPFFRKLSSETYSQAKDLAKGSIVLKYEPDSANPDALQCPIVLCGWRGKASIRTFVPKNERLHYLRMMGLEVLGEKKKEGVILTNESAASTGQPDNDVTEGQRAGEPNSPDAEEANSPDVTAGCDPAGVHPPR
inactive: alvocidib 0.019 | Tubastatin A -0.097 | [1] -0.018 | defactinib 0.007 | [2] -0.024 | encorafenib -0.011 | [3] 0.096 | alisertib 0.014 | [4] -0.007 | gefitinib -0.02 | lapatinib -0.009 | pictilisib -0.006 | crizotinib -0.024 | [5] 0.072 | duvelisib -0.005 | gandotinib -0.05 | tozasertib -0.011 | doramapimod -0.009 | bafetinib -0.038 | [6] -0.007

NPLOC4 isoform 2 (UniProt Q8TAT6)
Chain of UniProt Q8TAT6 (Q8TAT6 whole entry, looked up): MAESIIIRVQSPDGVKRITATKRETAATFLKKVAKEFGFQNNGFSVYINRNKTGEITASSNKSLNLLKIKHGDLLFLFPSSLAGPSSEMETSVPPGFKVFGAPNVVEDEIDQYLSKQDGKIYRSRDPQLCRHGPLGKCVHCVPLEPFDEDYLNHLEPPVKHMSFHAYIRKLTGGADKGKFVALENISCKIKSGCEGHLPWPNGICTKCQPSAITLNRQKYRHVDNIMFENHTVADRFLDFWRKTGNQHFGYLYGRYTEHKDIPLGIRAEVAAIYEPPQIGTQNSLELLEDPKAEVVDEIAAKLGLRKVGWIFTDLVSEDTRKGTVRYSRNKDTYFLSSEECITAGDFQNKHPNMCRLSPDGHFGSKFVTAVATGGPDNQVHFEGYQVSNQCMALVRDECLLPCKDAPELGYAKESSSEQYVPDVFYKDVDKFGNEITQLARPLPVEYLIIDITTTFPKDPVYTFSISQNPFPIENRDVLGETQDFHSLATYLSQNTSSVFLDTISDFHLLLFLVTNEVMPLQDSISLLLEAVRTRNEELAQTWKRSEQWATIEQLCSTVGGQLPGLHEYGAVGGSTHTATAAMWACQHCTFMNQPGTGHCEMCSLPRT
inactive: alvocidib -0.06 | Tubastatin A 0.013 | [1] 0.019 | defactinib -0.007 | [2] 0.043 | encorafenib 0.021 | [3] 0.016 | alisertib 0.004 | [4] -0.007 | gefitinib -0.018 | lapatinib 0.022 | pictilisib 0.003 | crizotinib -0.023 | [5] -0.087 | duvelisib 0.01 | gandotinib 0.046 | tozasertib -0.003 | doramapimod 0.056 | bafetinib -0.019 | [6] 0.007

NAT1 (UniProt P18440)
Chain of UniProt P18440 (P18440 whole entry, looked up): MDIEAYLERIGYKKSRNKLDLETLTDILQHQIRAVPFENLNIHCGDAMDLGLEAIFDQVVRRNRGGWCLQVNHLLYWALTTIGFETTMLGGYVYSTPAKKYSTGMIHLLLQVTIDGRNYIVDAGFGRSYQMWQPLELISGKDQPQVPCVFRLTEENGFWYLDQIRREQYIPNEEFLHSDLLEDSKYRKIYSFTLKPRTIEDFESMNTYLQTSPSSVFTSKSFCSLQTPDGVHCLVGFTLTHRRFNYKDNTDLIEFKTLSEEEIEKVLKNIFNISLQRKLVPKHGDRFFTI
inactive: alvocidib 0.038 | Tubastatin A -0.087 | [1] -0.025 | defactinib 0.05 | [2] -0.046 | encorafenib -0.02 | [3] 0.006 | alisertib 0.035 | [4] 0.039 | gefitinib 0.031 | lapatinib 0.026 | pictilisib 0.111 | crizotinib -0.227 | [5] -0.089 | duvelisib 0.006 | gandotinib 0.004 | tozasertib -0.048 | doramapimod 0.058 | bafetinib 0.006 | [6] 0.083

Source: the supplement of paper PMC10849652
